Test results as given in the supplement of paper PMC6555819.

How the values were obtained:
Assay in all cases: PBM binding z-score (relative to random genomic background probes); higher = stronger binding; sequences stand for … in GC…GCGATTGACAGCGTAGAATGAAGG
[1] = system: FXR:RXRa (NR concentration 270 nM, RXRa partner concentration 90 nM)
Method in brief: (§1)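 Regression normalization was applied to scanned fluorescence from custom Agilent 4×180K protein-binding microarrays. Before scanning, arrays were incubated 1 h with ligand-free nuclear receptor dimers, and binding was detected with antibodies against each partner (one per run). Binding z-scores use the random background probes as reference.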

[2] = system: LXRa:RXRa (NR concentration 270 nM, RXRa partner concentration 90 nM)
Method in brief: as §1

[3] = system: LXRa homodimer (NR concentration 270 nM)
Method in brief: as §1

[4] = system: LXRb:RXRa (NR concentration 270 nM, RXRa partner concentration 90 nM)
Method in brief: as §1

[5] = system: LXRb homodimer (NR concentration 270 nM)
Method in brief: as §1

[6] = system: PPARa:RXRa (NR concentration 270 nM, RXRa partner concentration 90 nM)
Method in brief: as §1

[7] = system: PPARg:RXRa (NR concentration 180 nM, RXRa partner concentration 90 nM)
Method in brief: as §1

[8] = system: PPARg:RXRa 270nM:90nM, anti-RXR (NR concentration 270 nM, RXRa partner concentration 90 nM)
Method in brief: as §1

[9] = system: PPARg:RXRa 30nM:10nM, anti-RXR (NR concentration 30 nM, RXRa partner concentration 10 nM)
Method in brief: as §1

[10] = system: PPARg:RXRa 90nM:30nM, anti-RXR (NR concentration 90 nM, RXRa partner concentration 30 nM)
Method in brief: as §1

[11] = system: PPARg:RXRa DBDmut IVT, anti-RXR (DBD mutation: RXRa K156A/R161A, NR concentration 270 nM, RXRa partner concentration 90 nM)
Method in brief: as §1

[12] = system: PPARg:RXRa IVT, anti-PPARg (NR concentration 270 nM, RXRa partner concentration 90 nM)
Method in brief: as §1

[13] = system: PPARg DBDmut:RXRa IVT, anti-PPARg (DBD mutation: PPARg1 K132A/R137A, NR concentration 270 nM, RXRa partner concentration 90 nM)
Method in brief: as §1

[14] = system: PPARg DBDmut IVT, anti-PPARg (DBD mutation: PPARg1 K132A/R137A, NR concentration 270 nM)
Method in brief: as §1

[15] = system: PPARg homodimer (NR concentration 180 nM)
Method in brief: as §1

[16] = system: PXR:RXRa (NR concentration 270 nM, RXRa partner concentration 90 nM)
Method in brief: as §1

[17] = system: PXR homodimer (NR concentration 270 nM)
Method in brief: as §1

[18] = system: RARa:RXR (NR concentration 270 nM, RXRa partner concentration 90 nM)
Method in brief: as §1

[19] = system: RARa homodimer (NR concentration 270 nM)
Method in brief: as §1

[20] = system: RARb:RXRa (NR concentration 270 nM, RXRa partner concentration 90 nM)
Method in brief: as §1

Sequence | PBM binding z-score [1] | PBM binding z-score [2] | PBM binding z-score [3] | PBM binding z-score [4] | PBM binding z-score [5] | PBM binding z-score [6] | PBM binding z-score [7] | PBM binding z-score [8] | PBM binding z-score [9] | PBM binding z-score [10] | PBM binding z-score [11] | PBM binding z-score [12] | PBM binding z-score [13] | PBM binding z-score [14] | PBM binding z-score [15] | PBM binding z-score [16] | PBM binding z-score [17] | PBM binding z-score [18] | PBM binding z-score [19] | PBM binding z-score [20]
TCTGCTAGGTCAGTTGGTAAGCTAACGAGCTGCC | 0.91 | 0.626 | -1.01 | 0.157 | 0.503 | 0.96 | 0.118 | 1.28 | 1.04 | 1.18 | 2.46 | 2.46 | -0.0986 | 0.0442 | -0.393 | -0.186 | -1.11 | 0.233 | -1.42 | 3.29
CGTCCAAGATCATAGGAGGTCAGTGAAGACAGAT | 1.56 | 2.77 | 1.2 | 2.26 | 0.134 | 2.69 | 0.898 | 0.559 | 0.251 | 0.198 | 0.389 | 1.23 | 0.673 | 0.577 | 1.4 | 2.93 | 0.844 | 2.62 | 0.513 | 2.25
ATCGAAATGTCGAAGGTGAGTATACCCACCCGAA | -0.36 | -0.333 | -0.285 | -0.254 | -0.151 | 0.29 | 0.913 | 0.538 | 0.133 | 0.522 | -1.11 | 0.391 | 0.818 | 0.244 | -0.161 | -0.253 | -0.511 | 0.116 | -0.269 | 0.495
CAAACAAGGTCAAGAGGTCAAAGTCCGCTTCCCG | – | – | 7.29 | – | 2.87 | – | 8.71 | 8.05 | 6.08 | 7.7 | 5.59 | 6.52 | 1.74 | 1.24 | 8.18 | – | 5.91 | – | 4.23 | –
CAAACAAGGTCAAGGTCAAAGTCGGTTTGTGCCA | – | – | 4.84 | – | 2.25 | 6.38 | 7.93 | 7.31 | 4.7 | 6.55 | 5.99 | 6.6 | 3.37 | 1.15 | 4.82 | – | 3 | 6.86 | 2.95 | –
CGTCCAAGGTCAAAGTTCAGTGAAGAGATGACGG | 7.9 | 6.35 | 3.82 | 5.48 | 2.19 | 6.47 | 9.06 | 8.05 | 6.19 | 8.24 | 3.41 | 5.08 | 0.409 | 1.29 | 3.79 | 6.59 | 3.31 | 8.01 | 1.47 | 5.44
TAGCATAGGTCATTGGGCCAGTATAGTACGCATC | 6.02 | 5.02 | 1.27 | 4.02 | 0.541 | 5.41 | 5.17 | 5.29 | 1.75 | 3.7 | 1.83 | 3.4 | 0.78 | 0.329 | 1.56 | 2.87 | -0.00464 | 3.16 | 0.152 | 3.97
CCTAGTTGGTCAGAAGGTCACACACCGGATATGA | 3.53 | 3.45 | 1.87 | 3.36 | 1.07 | 4.17 | 2.81 | 4.25 | 1.8 | 3.82 | 1.63 | 2.85 | 1.32 | 0.414 | 4.39 | 3.98 | 1.29 | 4.56 | 3.08 | 3.85
TCTCGGAGGAAACGAAGGTCAGAGCTTTCCAGAG | 0.418 | 0.556 | -0.0873 | 1.02 | -1.15 | 1.72 | -0.151 | 1.19 | 1.74 | 1.39 | 0.867 | -0.0763 | -1.61 | -1.24 | 0.766 | 0.848 | -0.378 | 1.7 | -0.763 | 2.03
AGTCAAAGTTCATTTAGGTAACGTAAGATATGCT | 6.47 | 6.25 | 6.58 | 4.2 | 3.14 | 4.58 | – | 6.05 | 2.98 | 5.09 | 0.638 | 3.21 | 1.36 | 1.51 | 2.39 | 5.45 | 8.27 | 3.63 | 1.4 | 4.66
CCGACTGGGGCAAGGTTACCTTAACGCACAGCCA | 0.184 | 0.54 | -0.581 | 0.495 | -1.66 | 1.97 | 2.58 | 3.54 | 0.821 | 3.07 | 3.34 | 3.76 | -1.05 | -0.772 | 0.376 | 0.303 | -0.595 | 0.858 | -0.882 | 1.63
ATCTCTAGGCAAAAGTTCAGTGAATCCCGAGGAT | 0.235 | 0.757 | 0.751 | 0.584 | 0.319 | 2.96 | 5.41 | 6.14 | 5.06 | 6.01 | 0.185 | 1.61 | 0.694 | 0.529 | 1.05 | 1.5 | 1.04 | 0.864 | -0.11 | 2.33
CGTCCAAGGTCGGCAGGTCAGTGAAAGCGACGTG | 1.48 | 0.7 | -0.723 | 0.338 | -1.39 | 1.95 | -0.15 | 0.764 | -0.459 | -0.168 | -0.305 | 0.214 | -0.718 | -1.66 | 0.288 | 1.23 | -0.703 | 1.88 | -0.686 | 3.17
CCTACTGGGCCATTCAGAGGTAATTGATCATATG | -0.331 | -0.32 | -0.381 | -0.312 | -0.992 | 0.524 | 0.262 | 0.25 | -0.481 | -0.189 | 3.91 | 3.26 | -0.325 | -0.711 | -0.319 | -0.537 | -0.389 | -0.179 | -0.252 | 0.178
TCTAGCAGGACAGAGGGTCACTCAAGAGGTACGG | 0.869 | 1.11 | -0.354 | 1.18 | -0.839 | 2.19 | 1.45 | 2.25 | 2.15 | 2.31 | 0.809 | 0.465 | -0.0481 | -0.462 | 0.414 | 1.48 | -0.392 | 2.3 | -0.209 | 2.06
GCGACTGGGGGATCAGCAGGTTACCATAACTTAA | 0.383 | 0.523 | 0.0867 | 2.54 | 5.33 | 1.5 | 0.824 | 1.73 | 0.24 | 1.15 | 0.873 | 2.43 | 3.69 | 4.01 | 0.749 | 1.15 | 0.388 | 1.31 | -0.462 | 0.688
